# Rows were chosen to be rich in hits. Some 1.5% of all compounds tested hit in one or more screens of this group.
# IDE cell inh: human IDE inhibitors in live cells, primary screen, fluorescence polarization, HEK cells, FAbetaB substrate; Insulin-degrading enzyme (Homo sapiens), P14735; FAbetaB cleavage; inhibition, % at 5.59 µM; 320,000 tested, 0.41% active;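 active = percent inhibition above the average of all tested compounds plus 3 SD, set per screening campaign, cut at about 16% in these data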;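 also: IDE supplied by intact live HEK cells; FP after avidin binding of uncleaved biotin substrate so inhibition keeps polarization high; 0% = DMSO wells and 100% = 60 µM reference IDE inhibitor Ii1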
# Cardiac RTF inh: cardiac RTF calcium sensitivity inhibitors, primary screen, biochemical, IANBD-TnC fluorescence, EC70 calcium. Troponin I, cardiac muscle (Homo sapiens) + Troponin T, cardiac muscle (Homo sapiens) + …. IANBD-labeled cardiac RTF, Ca2+ fluorescence. inhibition, % at 7.15 µM. 340,000 tested, 0.12% active. AID 493244, 2011;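 active = inhibition above the mean inhibition of all tested compounds plus 3 SD, cut at about 17% in these data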;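 also: assay run at fixed EC70 calcium of 1.6 mM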
# IDE act: human IDE activators in live cells, primary screen, fluorescence polarization, HEK cells, FAbeta-B substrate; Insulin-degrading enzyme (Homo sapiens), P14735; AID 493087, 2011; activation, % at 5.96 µM; FAbeta-B cleavage; 0% vehicle, 100% cell-free pure enzyme wells; 340,000 tested, 0.073% active;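 active = activation above the mean of all tested compounds plus 3 SD, set per screening campaign, cut at about 17% in these data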
# CRFBP-R2 agonist: agonists of CRF-BP/CRF-R2 complex, primary screen, cell-based, HEK293, calcium dye fluorescence, uHTS. CRF-binding protein / CRF receptor 2 complex (human). calcium dye fluorescence (FLIPR); percent of saturating CRF peptide response. activation, % at 13.2 µM. AID 588473, 2011. 350,000 tested, 0.46% active;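 active = activation of at least 50%, plus an integration ratio under a set limit after plate pattern correction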;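 also: plate controls were neutral control wells without compound for no effect and CRF at EC100 for full effect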
# RTF Ca sens act: cardiac RTF calcium sensitivity activators, primary screen, biochemical, IANBD-TnC fluorescence, EC20 calcium | 340,000 tested, 0.24% active | IANBD-labeled TnC RTF fluorescence at EC20 calcium; 0% EC20 calcium, 100% full calcium | AID 493008, 2010 | activation, % at 7.2 µM | Troponin I, cardiac muscle (Homo sapiens) + Troponin T, cardiac muscle (Homo sapiens) + …;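 active = activation above the mean over all tested compounds plus 3 SD, cut at about 30% in these data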;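 also: rise in fluorescence read as greater calcium sensitivity of cardiac thin filaments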
# CRFBP-R2 block: antagonists of CRF-BP/CRF-R2 complex, primary screen, cell-based, HEK293, calcium dye fluorescence, uHTS. AID 588475, 2011. 350,000 tested, 0.59% active. CRF-induced calcium fluorescence. inhibition, % at 11.8 µM;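 active = inhibition of the ligand-induced calcium signal above about 50% at the single tested concentration, limit read from the data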
# * = called active by the depositor; i = inactive; · = not tested or not shown; + = active, no number; ! = a repeat was not active.
SMILES,IDE cell inh,Cardiac RTF inh,IDE act,CRFBP-R2 agonist,RTF Ca sens act,CRFBP-R2 block
COC(=O)c1ccc(Sc2ccc(Cl)cc2)c(N)c1,3,-2,2,-1,-4,73*
CCN1/C(=C2\SC(=S)N(Cc3ccccc3)C2=O)Sc2ccccc21,2,3,-3,51*,18,-67
NNC(=S)NC1CCS(=O)(=O)C1 (centres undefined),10,·,·,5,·,108*
Cc1ccc(C(=O)NC(=S)NNC(=O)c2ccccc2[N+](=O)[O-])cc1,7,-9,-8,19,-2,3
Cc1nnc(SC(C)C(=O)Nc2ccc3ccccc3c2)n1C (centres undefined),-4,-13,3,0,-1,-4
CCOC(=O)C1CCN(C(=O)c2ccc(C)c(S(=O)(=O)N3CCCC3)c2)CC1,9,-7,9,-1,2,2
COc1ccccc1NS(=O)(=O)c1cc(C(=O)NCCC(C)C)ccc1F,3,-2,3,85*,-1,-87
CCOc1c(Cl)cc(CNc2ccc(S(N)(=O)=O)cc2)cc1OC,-2,-12,7,3,3,10
Cc1ccc(NC(=O)Cn2nnc3ccccc3c2=O)cc1,5,-11,1,-1,-2,-2
Cc1ccc2nc(SCC(=O)N3CCOCC3)[nH]c2c1,0,-8,4,-2,3,78*
COC(=O)C1C2CC3c4[nH]c5cc(OC)ccc5c4CCN3CC2CC(OC(=O)CC(C)=O)C1OC (centres undefined),·,-76,-4,15,46*,-22
COc1cccc(NC(=O)NC2(C(=O)N3CCN(C)CC3)CCCCC2)c1,3,0,-2,1,4,3
COc1cc(CCc2ccccc2)c(C(=O)O)c(O)c1C/C=C(/C)CCC=C(C)C,·,-3,8,24,-5,72*
Cc1cccc(NS(=O)(=O)c2cccc(C(=O)NCC(c3ccco3)N(C)C)c2)c1 (centres undefined),-4,11,11,0,4,2
COc1cc(/C=N/NS(=O)(=O)c2ccc(C)c([N+](=O)[O-])c2)cc([N+](=O)[O-])c1O,4,2,2,-1,3,-4
N#C/C(=C/c1ccc(-c2cc(C(=O)O)cc(C(=O)O)c2)o1)c1nc2ccccc2s1,27*,·,·,·,·,·
CC(C)(C)NC(=O)C(c1ccccn1)N(C(=O)C1CSC(=O)C1)c1cccc(F)c1 (centres undefined),2,-9,0,-1,6,70*
[O-][n+]1c2c(c3c4non(O)c4ccc31)CCCC2,0,-9,-3,85*,-18,53*
O=C(CCSc1ccc(Br)cc1)Nc1cccnc1,8,6,-3,-1,0,110*
Cc1noc(C)c1NC(=O)Nc1ccc2c(c1)C(=O)N([C@H](C)CO)C[C@H](C)[C@@H](CN(C)S(=O)(=O)c1ccc(F)cc1)O2,11,-5,-2,2,9,70*
CCCc1cc(=O)[nH]c(SCC(=O)c2ccc3c(c2)OCCO3)n1,1,0,1,6,0,25
Oc1[nH]c2ccccc2c1N=Nc1ccccc1Cl,·,-89,-5,124*,65*,-97
O=C(O)c1cccc(N/N=C/c2cc(Br)cc(Br)c2O)c1,-4,7,5,4,-6,64*
O=C(Nc1ccc(C(F)(F)F)cc1)N1CCN(c2ccnc3cc(Cl)ccc23)CC1,30*,·,·,5,·,-6
COc1cc2ccccc2cc1C(=O)N(CCN(C)C)c1nc2c(OC)ccc(OC)c2s1,0,0,0,2,0,72*
SMILES,IDE cell inh,Cardiac RTF inh,IDE act,CRFBP-R2 agonist,RTF Ca sens act,CRFBP-R2 block
Cc1ccc(-n2nnnc2C(Cl)(Cl)c2nnnn2-c2ccc(C)cc2)cc1,8,-4,-25,72*,-4,-99
COc1ccc(CNC(=O)Nc2cccs2)cc1OC,6,-13,4,0,-3,62*
CC(C)NC(=O)Nc1ccc2c(c1)C(=O)N([C@H](C)CO)C[C@H](C)[C@@H](CN(C)S(=O)(=O)c1ccc(F)cc1)O2,1,3,7,-1,-8,5
COc1ccc(C=NNc2ccc([N+](=O)[O-])cc2S(=O)(=O)Nc2ccccc2C(=O)O)cc1OC,6,-8,3,1,2,39
O=C1NC(=S)SC1=Cc1cccs1,·,6,-1,6,3,-12
COc1cc2c(cc1OC)-c1cc(Nc3ccc(C(=O)O)cc3)nc(=O)n1CC2,4,1,4,0,0,117*
CC1(C)CC(=O)C2=C(C1)Nc1ccccc1NC2,7,-14,-2,55*,11,-21
O=C(CC(NC(=O)OCc1ccccc1)C(=O)OCc1ccccc1)OCc1ccccc1 (centres undefined),·,-7,4,6,4,88*
NC(=O)Cn1cc(/C=N\NS(=O)(=O)c2ccc(Cl)cc2)c2ccccc21,-9,-2,24*,0,-5,-1
CC(/C=C/c1ccccc1)=N/NC(=O)c1cccc(Br)c1,4,-2,-3,2,-7,-50
O=C(O)CN1C(=O)/C(=C\c2cccc(OC(=O)c3ccco3)c2)SC1=S,1,2,1,0,-4,9
CC(CCC(C)C(C)(C)C)[C@@H]1CC[C@H]2C3C[C@H](OS(O)(=S)=S)[C@H]4C[C@H](OS(O)(=S)=S)[C@@H](OS(O)(=S)=S)C[C@]4(C)[C@H]3CC[C@]12C (some centres undefined) (tested in a mixture with another compound),-11,56*,11,55*,-23,30
C=C1CCC[C@]2(C)C[C@H]3OC(=O)C(CNC(C)(CO)CO)[C@H]3CC12 (some centres undefined),0,-3,6,0,2,86*
CC(C)NC(=S)N/N=C/c1ccccc1[N+](=O)[O-],-3,6,0,1,0,15
C/C(CC(=O)Nc1cccc(C(F)(F)F)c1)=N\NC(=O)c1cnccn1,0,-10,5,0,-5,-17
C=CCSc1nnc(C)c(/C=C/Nc2ccc(Cl)cc2)n1,3,·,·,114*,·,-196
C[C@@H]1CN([C@@H](C)CO)C(=O)Cc2cc(NC(=O)Nc3ccc(F)cc3)ccc2O[C@@H]1CN(C)Cc1ccc(Cl)c(Cl)c1,-4,0,6,1,4,-3
Nc1ccc(O)c(C(=O)O)c1,8,·,·,·,·,·
O=[N+]([O-])c1cc([N+](=O)[O-])c(Oc2cccnc2Br)cc1NN1CCCCC1,3,-18,1,-3,10,0
